The results in this text go back to PubChem BioAssay (NCATS).

Several values for one entry are separate records, joined by “and”; a condition that tells them apart may be missing. Identical values can stand only once. Inconclusive results are not listed. Values without a mark were called inactive. Activity calls are given as the source filed them. Calls come from the whole dose curve; as a rule, active = well fitted curve in the direction sought with a large enough effect; inconclusive = small, poorly fitted or top-dose-only effect, or another doubt; inactive = no such curve, though single readings can be large; an effect the other way counts as inactive or inconclusive.

Experiment [1] in a line: Viability qHTS for spleen associated tyrosine kinase inhibitor (SYKi) naive MV4-11 cells (AID 1963823). Note: nearly all actives have a fitted effect of over 40% in size. A digest of the protocol: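 CellTiter-Glo luminescence, 10 min room-temperature incubation, gave viability. Cells: naive MV4-11 (500/well), treated 72 hr at 37 C, 5% CO2.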
Background: In qHTS, concentration-response curves come from the screen itself.

Experiment [2] can be described thus: Viability qHTS for spleen associated tyrosine kinase inhibitor (SYKi) drug resistant MV4-11 cells (AID 1963824). Note: nearly all actives have a fitted effect of over 35% in size. A digest of the protocol: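 CellTiter-Glo luminescence, read 10 min after reagent addition, reports viability after a 72 hr compound exposure. Cells are an MV4-11 line made resistant to SYK inhibition, seeded at 500 per well onto compound-containing plates.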

The nature of experiment [3]: Quantitative highthroughput screen to assess conditional lethalithy of NOMO1 cells grown in RPMI1640 with untreated serum (RPMI+s) (AID 1963876).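 For Viability: 100% = DMSO wells and 0% = empty wells without cells.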 Note: nearly all actives have a fitted effect of over 35% in size. A digest of the protocol: (§1)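 Each medium arm—HPLM with 10% dialyzed FBS, or RPMI1640 with 5 mM glucose and 10% untreated or dialyzed FBS—was screened against an 11-point, 3-fold compound titration for 48 h at 37 °C, with CellTiter-Glo luminescence as endpoint.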

Experiment [4] is described as follows: Quantitative highthroughput screen to assess conditional lethalithy of NOMO1 cells grown in RPMI1640 with dialyzed fetal bovine serum (RPMI+ds) (AID 1963877).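 For Viability: series mostly up to about 46 µM; 100% = DMSO control wells and 0% = empty wells.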 Note: nearly all actives have a fitted effect of over 30% in size. A digest of the protocol: as §1
Experiment [5] can be described thus: Quantitative highthroughput screen to assess conditional lethalithy of NOMO1 cells grown in Human Plasma-Like Medium with dialyzed fetal bovine serum (HPLM+ds) (AID 1963878).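 For Viability: 100% = DMSO wells and 0% = empty wells on each plate.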 Note: nearly all actives have a fitted effect of over 35% in size. A digest of the protocol: as §1
Experiment [6] is described as follows: Quantitative highthroughput screen to assess conditional lethalithy of P12 Ichikawa cells grown in Human Plasma-Like Medium with dialyzed fetal bovine serum (HPLM+ds) (AID 1963879). For Viability: series mostly up to about 46 µM. Note: nearly all actives have a fitted effect of over 35% in size. The conditions noted are these: Potency: viability. A digest of the protocol:
as §1

Experiment [7] is described as follows: Quantitative highthroughput screen to assess conditional lethalithy of P12 Ichikawa cells grown in RPMI1640 with dialyzed fetal bovine serum (RPMI+ds) (AID 1963880).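 For Viability: 100% = DMSO wells and 0% = empty wells on each plate.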 Note: nearly all actives have a fitted effect of over 35% in size. The following applies: Potency: P12-Ichikawa viability. A digest of the protocol: as §1
The nature of experiment [8]: Quantitative highthroughput screen to assess conditional lethalithy of P12 Ichikawa cells grown in RPMI1640 with untreated serum (RPMI+s) (AID 1963881).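 For Viability: series mostly up to about 46 µM; 100% = DMSO wells and 0% = empty wells without cells.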 Note: nearly all actives have a fitted effect of over 35% in size. The conditions noted are these: Potency: viability. A digest of the protocol:
as §1

Experiment [9] can be described thus: Quantitative highthroughput screen to assess conditional lethalithy of SEM cells grown in Human Plasma-Like Medium with dialyzed fetal bovine serum (HPLM+ds) (AID 1963882). For Viability: series mostly up to about 46 µM. Note: nearly all actives have a fitted effect of over 35% in size. A digest of the protocol: as §1
A short description of experiment [10]: Quantitative highthroughput screen to assess conditional lethalithy of SEM cells grown in RPMI1640 with unreated serum (RPMI+s) (AID 1963883).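 For Viability: 100% = DMSO wells and 0% = empty wells without cells.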 Note: nearly all actives have a fitted effect of over 35% in size. A digest of the protocol: as §1
Experiment [11] is described as follows: Quantitative highthroughput screen to assess conditional lethalithy of SEM cells grown in RPMI1640 with dialyzed fetal bovine serum (RPMI+ds) (AID 1963884).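 For Viability: series mostly up to about 46 µM; 100% = DMSO control wells and 0% = empty wells without cells.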 Note: nearly all actives have a fitted effect of over 35% in size. A digest of the protocol:
as §1

Experiment [12] can be described thus: Cellular viability qHTS for adrenocortical cancer (ACC) cell line SW-13 (AID 1963989).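 For activity (max response): cells grown in serum-free medium with ITS supplement; % is set by controls: 0 for no effect and ±100 for the full control effect.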 Note: nearly all actives have a fitted effect of over 65% in size. The following applies: SW-13 ACC cells viability, CellTiter-Glo, 48 h; activity (max response): stronger effect = lower value. A digest of the protocol:
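48 h treatment, SW-13 in ITS/DMEM serum-free; doses up to 46 uM; readout CellTiter-Glo luminescence; curve fit four-parameter logistic.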

Experiment [13] can be described thus: Cellular viability qHTS for adrenocortical cancer (ACC) cell line NCI-H295R (AID 1963990).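 For activity change, negative = viability loss: 0% = DMSO only wells and -100% = full killing with cytotoxic reference compound.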 Note: nearly all actives have a fitted effect of over 60% in size. A digest of the protocol: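 Compound titrations (up to 46 uM final) are applied to NCI-H295R cultures for 48 h at 37C. Viable cell number is estimated by CellTiter-Glo signal, normalised to DMSO and doxorubicin controls.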
Potency is the fitted concentration of half-maximal effect.

As for `Cc1cc(-c2ncc(CC(=O)Nc3ccc(-c4cnccn4)cn3)cc2C)ccn1`, the Potency in [1] was 5.25 µM (active); in experiment [2], 2.06 µM (active). Moreover, the Potency entry in [3], in experiment [4], in [5], in [6], in [7] and in experiment [8] was “inactive” in each case. Also, the Potency entry in [9], in experiment [10], in experiment [11] and in experiment [13] was “inactive” throughout. For the same compound, the activity (max response) in experiment [12] was -24.1%.
For `CN(C)c1nc(N(C)C)nc(N(C)C)n1`, the Potency entry in experiment [1], in experiment [2], in experiment [3], in experiment [4], in [5] and in [6] was “inactive” each time. Further, the Potency result in experiment [7], in experiment [8], in [9], in experiment [10], in experiment [11] and in [13] was “inactive” in each case. In [12], the activity (max response) is -1.75% and -4.21%.
As to `COc1cccc2c1C(=O)c1c(O)c3c(c(O)c1C2=O)C[C@@](O)(C(=O)CO)C[C@@H]3O[C@H]1C[C@H](N)[C@@H](O)[C@H](C)O1`, the Potency is 0.0661 µM (active) in [1]; 0.0525 µM (active) in [2]; 2.96 µM (active) in [3]; 2.96 µM (active) in experiment [4]; 3.32 µM (active) in experiment [5]; 2.96 µM (active) in experiment [6]. Besides, the Potency is 2.96 µM (active) in [7]; 2.96 µM (active) in experiment [8]; 2.64 µM (active) in [9]; 1.48 µM (active) in experiment [10]; 2.64 µM (active) in [11]; 1.12 µM (active) in experiment [12]. Moreover, in experiment [13], the Potency was 8.91 µM (active).
As for `O=C1c2ccccc2-[n+]2ccc3c([nH]c4ccccc43)c21`, the Potency is 0.82 µM (active) in experiment [1]; 0.651 µM (active) in experiment [2]; 6.62 µM (active) in [3]; 5.9 µM (active) in [4]; 5.26 µM (active) in experiment [5]; 8.33 µM (active) in [6]. Further, the Potency in [7] was 9.35 µM (active); in experiment [8] it was 8.33 µM (active); in experiment [9] it was 2.64 µM (active); in experiment [10], 3.32 µM (active); in experiment [11], 3.32 µM (active); in experiment [12], 2.82 µM (active). Moreover, the Potency in experiment [13] is 2.82 µM (active).
Regarding `CC(C)(CO)[C@@H](O)C(=O)NCCC(=O)O`, the Potency entry in experiment [1], in experiment [2], in experiment [3], in experiment [4], in experiment [5] and in [6] was “inactive” in each case. The Potency result in [7], in experiment [8], in experiment [9], in [10], in experiment [11] and in [13] was “inactive” in each case. In addition, the activity (max response) in experiment [12] is -17.7%.
Consider `Cc1cc(C(C)Nc2ccccc2)c2nc(N3CCOCC3)cc(=O)n2c1` (centres undefined), for which the Potency in experiment [1] is 9.2 µM (active) and 5.9 µM (active); in experiment [2], 10.3 µM (active) and 9.34 µM (active). For the same compound, the Potency result in experiment [3], in experiment [4], in [5], in experiment [6], in experiment [7] and in [8] was “inactive” each time. Besides, the Potency result in experiment [9] and in experiment [13] was “inactive” each time. Further, in experiment [12], the activity (max response) was -14.6%.
In the case of `COc1ccc2c(c1)c(CC(=O)O)c(C)n2C(=O)c1ccc(Cl)cc1`, the Potency result in experiment [1], in experiment [2], in experiment [3], in experiment [4], in [5] and in [6] was “inactive” in each case. Also, the Potency entry in [7], in experiment [8], in [9], in experiment [11] and in experiment [13] was “inactive” each time. Besides, the activity (max response) in experiment [12] was -9.65% and -2.21%.
Regarding `CC(NCCc1ccc(O)cc1)C(O)c1ccc(O)cc1` (centres undefined), the Potency result in [1], in experiment [2], in experiment [3], in experiment [4], in experiment [5] and in experiment [6] was “inactive” in each case. Moreover, the Potency entry in experiment [7], in experiment [8], in experiment [9], in experiment [10] and in experiment [13] was “inactive” in each case. Moreover, in experiment [12], the activity (max response) is -9.55%.
With `CC(C)[C@H](N)C(=O)OCCOCn1cnc2c(=O)[nH]c(N)nc21`, in experiment [1], the Potency is 5.9 µM (active). The Potency result in [2], in experiment [3], in [4], in experiment [5], in [6] and in experiment [7] was “inactive” in each case. The Potency result in experiment [8], in experiment [10], in [11] and in experiment [13] was “inactive” throughout.
Turning to `CCOC(=O)C(C)Oc1cccc2c(=O)n(CC(=O)Nc3ccc4c(c3)OCCO4)ccc12` (centres undefined), the Potency in [1] was 1.48 µM (active); in experiment [2], 0.934 µM (active). For the same compound, the Potency result in experiment [3], in experiment [4], in [5], in experiment [6], in experiment [7] and in experiment [8] was “inactive” throughout. Moreover, the Potency entry in experiment [9], in [10] and in experiment [13] was “inactive” in each case. Further, the activity (max response) in experiment [12] was 14.3%.
With `O=C1CCC[C@@H]2[C@H]3CCC[N+]4([O-])CCC[C@@H](CN12)[C@@H]34` (some centres undefined), the Potency entry in [1], in experiment [2], in experiment [6], in [7], in [8] and in experiment [13] was “inactive” in each case. For the same compound, the Potency was 8.33 µM (active) in [3], 7.43 µM (active) in experiment [4], 5.9 µM (active) in experiment [5] and 7.43 µM (active) in experiment [10]. The activity (max response) in experiment [12] was -8.5%.
For `CN[C@@H](C)[C@H]1[C@H](O)C[C@@]2(C)[C@@H]3CC[C@H]4C(C)(C)[C@@H](NC)CC[C@@]45C[C@@]35CC[C@]12C`, in experiment [1], the viability (% of control) was 79.2% [at 9.25 µM]. Also, in [2], the viability, % of control was 80.2% [at 9.25 µM]. Further, the Potency result in experiment [3], in [4], in [5], in experiment [6], in experiment [7] and in [8] was “inactive” each time. The Potency result in experiment [10] and in experiment [11] was “inactive” in each case. Also, the activity (max response) in experiment [12] is -3.37%. In addition, the activity change, negative = viability loss in experiment [13] is -14.8% [at 9.17 µM].
As to `Oc1ccc(-c2nc(-c3ccc(F)cc3)c(-c3ccncc3)[nH]2)cc1`, the Potency is 9.34 µM (active) in experiment [1]; 8.33 µM (active) in [2]; 10.5 µM (active) in experiment [3]; 13.2 µM (active) in experiment [4]; 3.72 µM (active) in experiment [5]; 5.26 µM (active) in [6]. The Potency in [7] is 13.2 µM (active); in [8], 16.6 µM (active); in experiment [9], 0.662 µM (active); in experiment [10], 0.469 µM (active). In experiment [13], the Potency entry is “inactive”.
Consider `COc1cccc(OC)c1-c1cc(C(=O)NC2(C(=O)O)C3CC4CC(C3)CC2C4)nn1-c1ccnc2cc(Cl)ccc12` (centres undefined), for which the values for the Potency in [1] and in experiment [2] were 9.34 µM (active) and 5.9 µM (active), respectively. In addition, the Potency result in experiment [3], in [4], in experiment [5], in experiment [6], in experiment [7] and in experiment [8] was “inactive” each time. Also, the Potency result in experiment [9], in [11] and in experiment [13] was “inactive” throughout. Further, in experiment [12], the activity (max response) was -4.12%.
